Experimental data from PubChem BioAssay (NCI).
This is part of a sample that, as a whole, favours compounds with a hit. Of some 83,000 tested, about 20% had one in any assay.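 Step 1: grow cells in 96-well plates. Step 2: add test compound at a single concentration. Step 3: incubate 48 h. Step 4: record percent growth.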 The source made the active and inactive calls. Rule for the calls: active = growth percent below 10; inactive = the rest.

Assays:
Assay in all cases: NCI-60 one-dose screen, 48 h (100 = growth as untreated, 0 = no growth, -100 = all killed)
Settings in all cases: 10 µM unless noted
[1] = tested on: DU-145 prostate
[2] = tested on: K-562 leukemia
[3] = tested on: MALME-3M melanoma
[4] = tested on: MDA-MB-231 breast
[5] = tested on: RXF 393 renal
[6] = tested on: SF-268 CNS
[7] = tested on: SF-295 CNS
[8] = tested on: SF-539 CNS
[9] = tested on: UACC-257 melanoma
[10] = tested on: M14 melanoma
[11] = tested on: HCT-15 colon
[12] = tested on: HT29 colon
[13] = tested on: SNB-75 CNS
[14] = tested on: SNB-19 CNS
[15] = tested on: U251 CNS
[16] = tested on: PC-3 prostate
[17] = tested on: SK-MEL-5 melanoma
[18] = tested on: UACC-62 melanoma
[19] = tested on: LOX IMVI melanoma
[20] = tested on: SK-MEL-28 melanoma

Measured: growth

CNc1ncc2cc(-c3cc(NC(=O)NCCC(C)(C)C)c(F)cc3C)c(C)nc2n1
inactive: [1] 32.6% | [6] 26.5% | [7] 25.5% | [8] 27.5% | [11] 19% | [14] 23.6% | [15] 16% | [16] 49.1% | [17] 23.6%
active: [2] 3.92% | [3] 1.23% | [4] 1.7% | [5] -23.3% | [9] -10.3% | [10] -12.4% | [12] 3.91% | [13] -16.9% | [18] -7.93% | [19] -34.1%

CC(C)Nc1cc(-c2c[nH]c(C(=O)N[C@H](CO)c3cccc(Cl)c3)c2)c(Cl)cn1
inactive: [1] 57.4% | [2] 19.8% | [4] 20.1% | [6] 59.6% | [7] 45.6% | [8] 45.2% | [11] 25.1% | [13] 51.8% | [14] 51.3% | [15] 28% | [16] 34.9% | [18] 11.7% | [19] 14%
active: [3] 9.08% | [5] 2.5% | [9] -9.52% | [10] 3.28% | [12] 1.57% | [17] -7.93%

C[C@@H](NC(=O)c1ncnc(N)c1Cl)c1ncc(C(=O)Nc2cc(C(F)(F)F)c(Cl)cn2)s1
inactive: [1] 94.9% | [2] 11.5% | [4] 39% | [5] 106% | [6] 93% | [7] 90.2% | [8] 86.4% | [10] 15% | [11] 86.4% | [12] 20.1% | [13] 103% | [14] 94.7% | [15] 75.9% | [16] 93.7% | [17] 51.2% | [19] 36.5%
active: [3] 3.24% | [9] -13.9% | [18] -0.831%

CS(=O)(=O)N1CCc2c(-c3cnc(N)nc3)nc(N3CCOCC3)nc21
inactive: [1] 13.5% | [2] 22.3% | [4] 30.4% | [6] 14.7% | [10] 10.4% | [14] 16.1% | [15] 12.4% | [16] 10.1%
active: [3] -17.6% | [5] -36.2% | [7] -34.7% | [8] -45.1% | [9] -18% | [11] 9.65% | [12] 6.31% | [13] -45.1% | [17] -3.03% | [18] -41.1% | [19] 1.28% | [20] -15.9%

CC(=O)C1CC(C)CCC1C(C)C (stereo unspecified)
inactive: [1] 111% | [2] 77% | [3] 126% | [4] 80.2% | [5] 107% | [6] 105% | [7] 120% | [8] 102% | [9] 111% | [10] 103% | [11] 104% | [12] 101% | [13] 81.1% | [14] 91.1% | [15] 107% | [16] 55.4% | [17] 98.9% | [18] 85.3% | [19] 86.6% | [20] 123%

CN(C)C[C@@H]1CCn2cc(c3ccccc32)C2=C(C(=O)NC2=O)c2cn(c3ccccc23)CCO1
inactive: [1] 13.2% | [6] 36.6% | [7] 21% | [14] 15.3% | [17] 22.5% | [18] 43%
active: [2] -58.7% | [3] -70.5% | [4] -35.8% | [5] -72.9% | [8] -93.2% | [9] -20.1% | [10] 3.4% | [11] -31.7% | [12] 0.848% | [13] -76.1% | [15] -70.8% | [16] 0.163% | [19] -70.1%

CCOC(=O)c1sc(NC(=O)COc2ccc(/C=C3\Cc4ccc(Cl)cc4C3=O)cc2)nc1C
inactive: [1] 117% | [2] 102% | [3] 110% | [4] 90.6% | [5] 116% | [6] 114% | [7] 127% | [8] 86.9% | [9] 112% | [10] 107% | [11] 120% | [12] 116% | [13] 95.8% | [14] 102% | [15] 99.2% | [16] 97% | [17] 106% | [18] 93.4% | [19] 97.9% | [20] 127%

O=C(O)c1ccc2c(c1)nc(Nc1cccc(Cl)c1)c1ccncc12
inactive: [1] 33.7% | [6] 14.8% | [12] 19.2% | [14] 13.5% | [16] 10.1%
active: [2] 8.63% | [3] -10.2% | [4] 3.58% | [5] -9.7% | [7] 6.7% | [8] -23.8% | [9] -7.85% | [10] -0.117% | [11] 5.48% | [13] -25.6% | [15] -24.6% | [17] -64.9% | [18] -50.4% | [19] 7.77% | [20] 3.16%

CC[C@@H]1C(=O)N(C)c2cnc(Nc3ccc(C(=O)NC4CCN(C)CC4)cc3OC)nc2N1C1CCCC1
active: [1] 9.68% | [2] 0.167% | [3] -15.9% | [5] -3.01% | [8] -82.4% | [9] -9.29% | [10] -25.9% | [11] 4.6% | [12] -3.91% | [13] -0.626% | [17] -80.6% | [19] -73.5%
inactive: [4] 17% | [6] 15.5% | [7] 11% | [14] 31.3% | [15] 12.7% | [16] 28% | [18] 11.6% | [20] 34.4%

Cn1ccnc1C(=O)/C=C/c1ccc(CC(=O)Nc2ccc(Br)cc2)cc1
active: [1] 3.61% | [2] 6.58% | [8] -38.5% | [11] 5.5% | [12] 0.238% | [13] 8.2% | [15] 5.83% | [19] 7.81%
inactive: [3] 75.5% | [4] 10.1% | [5] 21% | [6] 16.2% | [7] 19.4% | [9] 79.1% | [10] 53.6% | [14] 11.4% | [16] 23% | [17] 62.9% | [18] 33% | [20] 92.3%

COc1cc(Nc2ncc3c(n2)-c2ccc(Cl)cc2C(c2c(F)cccc2OC)=NC3)ccc1C(=O)O
inactive: [1] 78.4% | [2] 44.9% | [3] 72.4% | [4] 69.6% | [5] 95% | [6] 73% | [7] 64.6% | [8] 56.6% | [9] 80.8% | [10] 62.8% | [11] 37.2% | [12] 40.7% | [13] 91.6% | [14] 74.1% | [15] 51.6% | [16] 60.7% | [17] 67.8% | [18] 64.6% | [19] 35.9% | [20] 84.7%

COC(=O)[C@H](Cc1ccccc1)NC(=O)[C@@H](OC)[C@@H]1Cc2cc3cc(OC4CC(OC5CC(O)C(O)C(C)O5)C(O)C(C)O4)c(C)c(O)c3c(O)c2C(=O)[C@H]1OC1CC(OC2CC(OC3CC(C)(O)C(O)C(C)O3)C(O)C(C)O2)C(O)C(C)O1 (stereo partly specified)
inactive: [1] 11.8%
active: [2] 5.63% | [3] -54.8% | [4] -8.99% | [5] -75% | [6] -2% | [7] -9.46% | [8] -35.7% | [9] -16.2% | [10] -60.8% | [11] 5.61% | [12] 4.24% | [13] -86.8% | [14] 4.82% | [15] 2.62% | [16] -9.57% | [17] -78% | [18] -56.6% | [19] -18.2% | [20] -27%

Cc1cc2c(F)c(Oc3ncnn4cc(OC[C@@H](C)OC(=O)[C@H](C)N)c(C)c34)ccc2[nH]1
inactive: [1] 66.5% | [2] 41.5% | [3] 11.4% | [4] 39.8% | [5] 43.8% | [6] 74.7% | [7] 77.6% | [8] 73.5% | [10] 16.3% | [11] 38.6% | [13] 55.6% | [14] 51.8% | [15] 44.8% | [16] 54.5% | [17] 42.6% | [19] 26.5% | [20] 10.5%
active: [9] -15.9% | [12] 6.32% | [18] 2.73%

CCN1CCN(CCCN(C[C@H]2Cc3ccccc3CN2)[C@H]2CCCc3cccnc32)CC1
inactive: [1] 96.7% | [2] 63.5% | [3] 113% | [4] 77.4% | [5] 93.8% | [6] 75.9% | [7] 90.7% | [8] 94.2% | [9] 80.4% | [10] 87.3% | [11] 72.5% | [12] 75.2% | [13] 84.8% | [14] 84.9% | [15] 79.2% | [16] 77.3% | [17] 97.7% | [18] 106% | [19] 74.3% | [20] 108%

O=C(/C=C/c1ccc2c(c1)OCO2)c1c(O)c2ccccc2oc1=O
inactive: [1] 109% | [2] 69.4% | [3] 101% | [4] 103% | [5] 135% | [6] 93.6% | [7] 100% | [8] 105% | [9] 78.1% | [10] 94.9% | [11] 97.1% | [12] 96.6% | [13] 87.7% | [14] 115% | [15] 101% | [16] 95.9% | [17] 111% | [18] 96.7% | [19] 94.6% | [20] 112%
